Test [1] in a line: anti-His antibody binders, primary screen, artefact control for SMM control protein annotation, biochemical, small-molecule microarray, 635 nm fluorescence (AID 1128).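 Also: score merges feature fluorescence with signal-to-noise for each printed compound spot.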 Particulars: anti-His Alexa647 antibody binding, higher = more signal.
The subject of test [2] is Human papillomavirus type 1a E7 protein (residues 1-88). Put plainly: HPV1a E7 small-molecule binders, primary screen, biochemical, small-molecule microarray, residues 1-88, 635 nm (AID 1129). Particulars: small-molecule microarray binding, fluorescence 635 nm; higher = more signal.
The target in test [3] is Focal adhesion kinase 1 (Homo sapiens) (UniProt Q05397). Put plainly: small-molecule microarray binders of FAK, primary screen, biochemical, 635/667 nm fluorescence, BSA, DTT (AID 1130).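 Also: composite of spot emission at 667 nm and signal to noise over triplicate slides.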 The note with it: PTK2 binding, 635 nm fluorescence, higher = more signal.
In test [4] the test system is Fibrinogen (Alexa647-labelled). Put plainly: fibrinogen binders on compound microarrays, profiling panel, artefact control for SMM control-protein annotation, biochemical, small-molecule microarray, 635/667 nm fluorescence (AID 1131).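 Also: z-score merges 667 nm fluorescence with per-spot signal-to-noise over triplicate slides.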 The note with it: fibrinogen-A647 binding fluorescence, higher = more signal.
The target of test [5] is Follistatin (Homo sapiens) (UniProt P19883). The test is described as follows: follistatin binders on small-molecule microarrays, primary screen, biochemical, small-molecule microarray, 635/667 nm fluorescence (AID 1132). The note with it: FST binding, 635 nm fluorescence, higher = more signal.
For test [6], the target named is Fibroblast growth factor 2 (Homo sapiens) (UniProt P09038). Put plainly: FGF2 binders on small-molecule microarrays, primary screen, biochemical, small-molecule microarray, 635/667 nm fluorescence (AID 1133). The note with it: small-molecule microarray binding, FGF2, fluorescence 635/667; higher = more signal.
Test [7] in a line: mitochondrial membrane potential change in A549 cells, profiling panel, cell-based, JC-1 fluorescence, basal, 24 h, 100 nL (AID 1138).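 Also: A549 lung adenocarcinoma cells under basal conditions with no added stimulus; test concentration not given here.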 Particulars: higher = more signal.
For test [8], the system named is Lefty1. Put plainly: Lefty1 binders on small-molecule microarrays, primary screen, biochemical, small-molecule microarray, 635/667 nm fluorescence (AID 1139). Particulars: small-molecule microarray binding, fluorescence 635/667; higher = more signal.
In test [9] the test system is wheat germ agglutinin (Triticum aestivum), Alexa647-labelled. Put plainly: wheat germ agglutinin binders on compound microarrays, profiling panel, artefact control for SMM control-protein annotation, biochemical, small-molecule microarray, 635/667 nm fluorescence (AID 1140).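 Also: score merges 667 nm feature emission with signal to noise over triplicate slides.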 The note with it: WGA-A647 binding, 635 nm fluorescence, higher = more signal.
For test [10], the target named is Luciferin 4-monooxygenase (Photinus pyralis) (UniProt P08659). The test is described as follows: firefly luciferase enzyme inhibitors, primary screen, biochemical, luminescence, purified enzyme, 2006 set (AID 1141).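 Also: cell-free assay with purified firefly luciferase at 100 ng per well in PBS; test concentration not given here.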 Particulars: SteadyGlo luminescence, 30 min, higher = more signal, called active from +8 up or from −8 down.
In test [11] the test system is Wnt5a (protein binding on small-molecule microarray). Put plainly: Wnt5a binders on small-molecule microarray, primary screen, biophysical, 635/667 nm fluorescence (AID 1142).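 Also: fluorescence read at 667 nm with signal to noise per printed feature.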 The note with it: 635 nm fluorescence, higher = more signal.
Test [12] is described as follows: cell viability in Huh7 cells, primary screen, cytotoxicity control for HCV replication inhibitor project, CellTiter-Glo luminescence, basal, 48 h (AID 1143).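 Also: Huh7 hepatoma cells carrying a hepatitis C replication reporter with no stimulus; test concentration not given here.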 Particulars: Huh7 HCV replicon, higher = more signal, called active from +8 up or from −8 down. (In general: ATP-based viability assays read luminescence as a measure of living cells.)
Test [13] in a line: P. aeruginosa biofilm formation inhibitors, primary screen, PAO1 strain, BacTiter-Glo luminescence, LB-PBS (AID 1144). Particulars: 12 h, higher = more signal.
Test [14] is described as follows: CREB reporter modulators without forskolin, primary screen, cell-based, PC12, CRE-LacZ reporter, unstimulated (AID 1145). The note with it: no forskolin, luminescence, 4.5 h, higher = more signal, called active from +8 up or from −8 down.
Test [15] can be described thus: CREB reporter modulators under forskolin, primary screen, cell-based, PC12, CRE-LacZ reporter, forskolin-stimulated (AID 1146).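 Also: PC12 cells with 6xCRE LacZ reporter stimulated by forskolin 10 µM; beta-galactosidase reporter signal reflecting CREB driven transcription.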 The note with it: luminescence, 4.5 h, higher = more signal, called active from +8 up or from −8 down.
Test [16] concerns the target Streptavidin (Streptomyces avidinii) (UniProt P22629). The test is described as follows: streptavidin binders on small-molecule microarray, primary screen, artefact control for SMM compound annotation, biophysical, 635/667 nm fluorescence (AID 1147).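 Also: signal reflects streptavidin binding to arrayed compounds as a control protein.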 Particulars: streptavidin binding, higher = more signal.
Test [17] is described as follows: small-molecule binders of probe aInhba, primary screen, biochemical, small-molecule microarray, 635/667 nm fluorescence (AID 1148).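 Also: score merges 667nm spot fluorescence with signal-to-noise for antibody binding to printed compounds.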 The note with it: higher = more signal.
Test [18] deals with Torsin-1A (Homo sapiens) (UniProt O14656). The test is described as follows: torsin A binders from cell lysate, primary screen, small-molecule microarray, wild-type, 635/667 nm (AID 1149). Particulars: COS7 hTOR1A-WT lysate, 635 nm fluorescence, higher = more signal.
For test [19] the target is unchanged. Put plainly: small-molecule binders of mutant TOR1A in lysate, primary screen, cell lysate, small-molecule microarray, COS7 lysate, 635/667 nm fluorescence (AID 1150).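 Also: score pools 667 nm emission and signal to noise measuring lysate protein binding.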 The note with it: COS7 hTOR1A mutant lysate, 635 nm fluorescence, higher = more signal.
For test [20], the system named is Sonic hedgehog protein (Shh). The test is described as follows: small-molecule binders of Shh protein, primary screen, biochemical, small-molecule microarray, 635/667 nm fluorescence (AID 1151).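 Also: Shh protein binding to compounds spotted on small-molecule microarray slides; score combines spot fluorescence intensity with signal-to-noise across triplicate slides.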 Particulars: small-molecule microarray binding, 635 nm fluorescence; higher = more signal.

We go through four compounds from PubChem BioAssay.

“And” between values parts separate entries of the source, which are not always exact repeats. Identical values can stand only once. The source made the active and inactive calls. Unless noted, no rule for the calls is given here.

Sequence of Follistatin (Homo sapiens) (P19883 whole entry, looked up): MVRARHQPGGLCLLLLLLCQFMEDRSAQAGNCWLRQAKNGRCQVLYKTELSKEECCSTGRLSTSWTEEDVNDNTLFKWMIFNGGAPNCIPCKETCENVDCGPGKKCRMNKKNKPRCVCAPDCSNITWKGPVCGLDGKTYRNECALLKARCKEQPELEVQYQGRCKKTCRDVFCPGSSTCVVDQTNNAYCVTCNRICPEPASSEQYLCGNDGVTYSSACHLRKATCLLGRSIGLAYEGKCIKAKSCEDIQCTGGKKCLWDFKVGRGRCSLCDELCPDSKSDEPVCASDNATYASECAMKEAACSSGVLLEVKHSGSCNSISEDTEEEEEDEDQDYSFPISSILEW
Sequence of Streptavidin (Streptomyces avidinii) (P22629 whole entry, looked up): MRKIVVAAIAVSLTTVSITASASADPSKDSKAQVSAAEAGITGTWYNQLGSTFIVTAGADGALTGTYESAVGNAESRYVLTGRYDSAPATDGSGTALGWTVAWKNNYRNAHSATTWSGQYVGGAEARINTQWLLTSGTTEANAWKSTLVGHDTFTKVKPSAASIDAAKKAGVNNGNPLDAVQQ
Sequence of Focal adhesion kinase 1 (Homo sapiens) (Q05397 whole entry, looked up): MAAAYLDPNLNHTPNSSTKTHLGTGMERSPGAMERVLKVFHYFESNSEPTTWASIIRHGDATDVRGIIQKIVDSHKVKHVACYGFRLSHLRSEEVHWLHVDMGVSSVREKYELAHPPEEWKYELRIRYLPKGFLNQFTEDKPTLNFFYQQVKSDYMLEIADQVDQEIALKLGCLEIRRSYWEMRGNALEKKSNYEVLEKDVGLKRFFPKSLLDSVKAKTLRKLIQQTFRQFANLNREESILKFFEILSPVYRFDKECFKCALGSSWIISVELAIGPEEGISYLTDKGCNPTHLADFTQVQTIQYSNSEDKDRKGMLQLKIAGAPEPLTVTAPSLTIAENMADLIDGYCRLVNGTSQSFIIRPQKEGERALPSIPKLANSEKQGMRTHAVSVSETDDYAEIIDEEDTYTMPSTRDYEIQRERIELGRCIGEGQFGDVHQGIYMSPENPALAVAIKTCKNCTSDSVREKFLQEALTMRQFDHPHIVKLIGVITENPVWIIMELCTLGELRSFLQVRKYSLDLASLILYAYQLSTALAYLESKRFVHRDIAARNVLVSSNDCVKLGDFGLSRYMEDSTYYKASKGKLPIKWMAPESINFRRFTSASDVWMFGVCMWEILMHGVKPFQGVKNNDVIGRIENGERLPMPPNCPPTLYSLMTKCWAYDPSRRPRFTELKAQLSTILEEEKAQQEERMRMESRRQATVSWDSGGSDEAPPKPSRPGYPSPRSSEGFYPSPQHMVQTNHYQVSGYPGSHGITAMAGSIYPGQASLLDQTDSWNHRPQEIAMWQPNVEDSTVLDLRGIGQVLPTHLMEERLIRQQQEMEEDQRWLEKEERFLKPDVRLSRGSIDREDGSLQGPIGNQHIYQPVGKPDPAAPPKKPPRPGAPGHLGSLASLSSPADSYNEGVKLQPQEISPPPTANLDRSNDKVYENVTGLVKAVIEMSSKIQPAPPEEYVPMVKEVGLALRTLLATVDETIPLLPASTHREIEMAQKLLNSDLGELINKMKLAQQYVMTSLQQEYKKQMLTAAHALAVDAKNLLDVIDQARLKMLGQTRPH
Sequence of Luciferin 4-monooxygenase (Photinus pyralis) (P08659 whole entry, looked up): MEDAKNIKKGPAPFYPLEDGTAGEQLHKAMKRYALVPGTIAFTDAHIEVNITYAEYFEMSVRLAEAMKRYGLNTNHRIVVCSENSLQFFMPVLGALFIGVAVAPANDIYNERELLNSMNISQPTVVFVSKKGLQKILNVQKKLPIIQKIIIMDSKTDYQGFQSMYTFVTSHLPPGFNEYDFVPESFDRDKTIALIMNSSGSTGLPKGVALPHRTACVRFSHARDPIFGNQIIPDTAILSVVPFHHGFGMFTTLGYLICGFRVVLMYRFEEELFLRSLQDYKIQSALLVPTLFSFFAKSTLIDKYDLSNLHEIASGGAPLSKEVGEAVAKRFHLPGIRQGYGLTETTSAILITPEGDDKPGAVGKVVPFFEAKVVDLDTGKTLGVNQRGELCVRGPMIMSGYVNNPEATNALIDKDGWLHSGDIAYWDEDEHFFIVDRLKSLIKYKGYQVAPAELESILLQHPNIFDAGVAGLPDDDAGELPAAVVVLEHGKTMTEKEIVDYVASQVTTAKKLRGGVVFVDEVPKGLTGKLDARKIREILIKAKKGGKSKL
Sequence of Torsin-1A (Homo sapiens) (O14656 whole entry, looked up): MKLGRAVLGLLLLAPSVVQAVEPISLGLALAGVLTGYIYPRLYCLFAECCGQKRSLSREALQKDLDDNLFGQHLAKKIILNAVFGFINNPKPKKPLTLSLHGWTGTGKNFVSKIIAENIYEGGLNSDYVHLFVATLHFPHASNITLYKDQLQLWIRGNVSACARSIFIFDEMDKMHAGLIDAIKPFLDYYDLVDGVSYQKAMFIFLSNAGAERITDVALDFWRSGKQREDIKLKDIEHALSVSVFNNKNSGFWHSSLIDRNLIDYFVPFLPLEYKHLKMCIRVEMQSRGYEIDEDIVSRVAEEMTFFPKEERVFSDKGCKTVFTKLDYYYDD
Sequence of Fibroblast growth factor 2 (Homo sapiens) (P09038 whole entry, looked up): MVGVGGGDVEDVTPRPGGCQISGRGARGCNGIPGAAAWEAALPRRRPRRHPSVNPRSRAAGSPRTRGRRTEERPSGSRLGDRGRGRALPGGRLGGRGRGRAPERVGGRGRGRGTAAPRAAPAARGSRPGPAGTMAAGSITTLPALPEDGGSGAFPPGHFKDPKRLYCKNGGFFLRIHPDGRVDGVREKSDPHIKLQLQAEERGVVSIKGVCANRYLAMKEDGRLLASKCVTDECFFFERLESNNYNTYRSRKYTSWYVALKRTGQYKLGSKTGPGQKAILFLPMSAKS

With `C=C[C@@H](OC)[C@H](O)c1ccc(O)c(F)c1`, the composite z-score in [1] was -0.709 and -0.462; in [2], -0.912 and -1.26; in test [3] it was -0.746 and -0.838; in test [4], -1.11 and -0.58; in test [5], -1.18 and -0.404; in test [6] it was -1.39 and 0.0341. The composite z-score is -1.7 and -0.947 in [8]; -0.303 and -0.223 in test [9]; -0.843 and -0.24 in [11]; -1.35 and -1.17 in test [16]; -0.314 and -0.154 in test [17]; -1.65 and -0.846 in test [18]. The composite z-score in [19] was -2.28 and -0.978; in [20] it was -0.644 and 0.0436. In addition, the z-score in [7] was -0.329 and 0.662; in test [10], -0.981 (inactive) and -1.3 (inactive); in [12] it was 0.558 (inactive) and -0.495 (inactive); in test [13] it was -0.776 (inactive) and 0.181 (inactive); in test [14], 0.572 (inactive) and 0.427 (inactive); in test [15], -0.881 (inactive) and -0.122 (inactive).
Take `C[N+](C)(C)CCCCNC(=O)[C@H]1C[C@H]2C(=O)N[C@@H](CCCC[N+](C)(C)C)C(=O)N2[C@H]1c1ccc(O)cc1`: the composite z-score in [1] is 2.99 and 3.33; in test [2], 0.395 and -1.59; in test [3], 0.267 and -0.478; in [4], 0.56 and -1.1; in test [5], 1.57 and 1.45; in test [6], 2.01 and 1.99. The composite z-score in [8] was 1.62 and 1.64; in test [9], -0.608 and -1.01; in test [11], 0.96 and 0.388; in test [16], 0.16 and -1.27; in [17] it was -0.154 and -0.251; in [18], 2.32 and 1.51. Also, the composite z-score in test [19] was 0.287 and 0.683; in [20] it was 2.27 and 2.33. The z-score in test [7] was -0.0637 and -0.967; in test [10], 0.325 (inactive) and 0.332 (inactive); in test [12], 0.171 (inactive) and -2.13 (inactive); in test [13] it was -0.597 (inactive) and -1.3 (inactive); in [14], -0.541 (inactive) and 0.679 (inactive); in test [15], 0.485 (inactive) and -0.16 (inactive).
Consider `C=CCN(C(=O)C1N(CCCCCCO)C(=O)C2C(C(=O)O)C3C=CC21O3)C(C)(C)C` (stereo not given), for which the composite z-score in test [1] was -1 and 0.0369; in [2], -1.24 and -0.385; in test [3] it was -0.837 and -0.881; in test [4], -4.96 and -2.32; in test [5] it was -1.88 and -2.11; in test [6], -1.42 and -1.7. Moreover, the composite z-score was -2.49 and -1.84 in test [8]; -0.75 and -0.561 in test [9]; -1.54 and -1.09 in test [11]; -1.47 and -1.01 in test [16]; -0.251 and -0.278 in test [17]; -3.52 and -3.83 in test [18]. Moreover, the composite z-score is -3.07 and -2.82 in test [19]; -1.68 and -1.49 in test [20]. Besides, the z-score in [7] was 0.219 and 0.389; in test [10], -1.04 (inactive) and -0.426 (inactive); in [12] it was 0.317 (inactive) and 0.148 (inactive); in test [13], 1.99 (inactive) and 1.42 (inactive); in [14] it was 0.992 (inactive) and -0.216 (inactive); in test [15] it was 0.129 (inactive) and 0.453 (inactive).
Regarding `C=CCN(CCCC)C(=O)C1N(CCCCCCO)C(=O)C2C(C(=O)O)C3C=CC21O3` (stereo not given), the composite z-score in test [1] was -1.27 and 0.826; in [2] it was -0.618 and -0.472; in [3], -0.725 and -0.445; in test [4], -0.574 and -1.65; in test [5], -1.74 and -2.89; in test [6], -1.97 and -2.02. The composite z-score in test [8] is -2.3 and -2.2; in test [9], 0.483 and -1.28; in test [11] it was -0.718 and -0.319; in test [16], -1.46 and -1.12; in test [17], -0.35 and -0.312; in [18], 1.31 and -1.36. Further, the composite z-score in test [19] was -2.04 and -2.49; in [20], -1.18 and -1.43. The z-score was -0.242 and 0.214 in [7]; 0.314 (inactive) and 0.488 (inactive) in test [10]; 0.427 (inactive) and 0.424 (inactive) in test [12]; 0.759 (inactive) and 2.36 (inactive) in [13]; 0.0645 (inactive) and -0.769 (inactive) in test [14]; 0.149 (inactive) and 0.147 (inactive) in test [15].
